Experimental data from the supplement of paper PMC10646978.
± gives the standard deviation.

What was measured:
Conditions in all cases: modulator concentration 10 µM
[1] = tested on: RAW-Dual (murine macrophage reporter line); assay: NF-kB reporter (SEAP) activity fold change vs agonist alone; higher = enhanced NF-kB activity
Outline: (§1)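 RAW-Dual murine macrophage reporter cells were seeded at 50 000 per well in 384-well plates and pre-incubated 1 hour at 37 °C with compound pin-transferred to 10 μM final. After 1 hour, a PRR agonist was added and cells incubated overnight. Supernatant NF-κB (SEAP, QUANTI-Blue, 620 nm absorbance) and IRF (Lucia luciferase, QUANTI-Luc, luminescence) signals were divided by the mean agonist-only control on the same plate to give fold change. Two replicate plates were averaged, with errors by propagation.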

[2] = tested on: RAW-Dual (murine macrophage reporter line); assay: IRF reporter (Lucia luciferase) activity fold change vs agonist alone; higher = enhanced IRF activity
Outline: as §1

[3] = tested on: RAW-Dual (murine macrophage reporter line); assay: viability score (confluency relative to resting cells, overnight) (fraction); higher = more viable, active = viable (0.7 or more)
Outline: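 Confluency was the readout: RAW-Dual macrophages were imaged with IncuCyte after an overnight exposure to compound at 10 μM final. IncuCyte software produced two masks over all imaged wells. The viability score expresses confluency against resting cells, and both masks had to exceed 70% of resting cells for a compound to meet the cutoff.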

[4] = agonist: CpG ODN 1826 0.5 ug/mL

SMILES | NF-kB reporter [1, 4] | NF-kB reporter ([1]; agonist: LPS 0.1 ug/mL) | NF-kB reporter ([1]; agonist: MPLA […]) | IRF reporter ([2]; agonist: 3'3'-cGAMP 10 ug/mL) | IRF reporter ([2]; agonist: LPS 0.1 ug/mL) | IRF reporter ([2]; agonist: MPLA […]) | viability score [3]
CC(=NN1CCN(Cc2cccc3ccccc23)CC1)c1ccc(Cl)cc1 | 0.9 ± 0.086 | 1.06 ± 0.077 | 1.01 ± 0.086 | 1 ± 0.068 | 1.19 ± 0.13 | 0.992 ± 0.12 | 1.01 (active)
O=C(Oc1ccc(C=Nc2ccc([N+](=O)[O-])cc2)cc1)c1ccccc1 | 0.769 ± 0.061 | 0.967 ± 0.089 | 0.978 ± 0.056 | 0.713 ± 0.025 | 0.985 ± 0.12 | 1.12 ± 0.29 | 0.998 (active)
Nc1ccccc1NC(=O)c1ccc(CNC(=O)OCc2cccnc2)cc1 | 2.23 ± 0.17 | 1.53 ± 0.14 | 1.96 ± 0.052 | 0.17 ± 0.033 | 0.252 ± 0.025 | 0.298 ± 0.029 | 0.913 (active)
O=C(NN=Cc1ccc(O)c(O)c1)c1cc2ccccc2cc1O | 0.35 ± 0.03 | 0.729 ± 0.075 | 0.589 ± 0.038 | 0.229 ± 0.017 | 0.909 ± 0.072 | 0.794 ± 0.18 | 0.997 (active)
CC(C)C(=O)c1c(C(C)C)nn2ccccc12 | 1.59 ± 0.12 | 1.2 ± 0.086 | 1.21 ± 0.032 | 0.808 ± 0.076 | 0.938 ± 0.031 | 0.926 ± 0.088 | 0.957 (active)
OCCN(CCO)CC(O)Cn1c2ccc(Cl)cc2c2cc(Cl)ccc21 (configuration not stated) | 0.232 ± 0.013 | 0.503 ± 0.042 | 0.407 ± 0.024 | 0.695 ± 0.032 | 2.78 ± 0.18 | 1.52 ± 0.18 | 0.0946 (inactive)
COc1ccc(S(=O)(=O)NC(C)C)c2ccccc12 | 0.904 ± 0.09 | 0.942 ± 0.084 | 1.06 ± 0.06 | 0.999 ± 0.074 | 1.01 ± 0.13 | 1.08 ± 0.39 | 0.951 (active)
CS(=O)(=O)N1C2CCC1CC(NC(=O)NC1CCCC1)C2 (configuration not stated) | 1.01 ± 0.11 | 1.03 ± 0.12 | 0.88 ± 0.059 | 0.98 ± 0.093 | 1.21 ± 0.14 | 1.2 ± 0.26 | 1.01 (active)
CC(C)(C)C1(O)CC(C(F)(F)F)=NN1C(=O)c1cccc([N+](=O)[O-])c1 (configuration not stated) | 0.62 ± 0.091 | 1.08 ± 0.062 | 0.873 ± 0.052 | 1.01 ± 0.025 | 1.48 ± 0.27 | 1.01 ± 0.22 | 0.974 (active)
COc1ccc(S(=O)(=O)NCCn2nc(C(F)(F)F)cc2C2CC2)cc1 | 0.935 ± 0.077 | 1.09 ± 0.083 | 1.04 ± 0.029 | 0.996 ± 0.037 | 0.953 ± 0.096 | 0.834 ± 0.15 | 0.979 (active)
CC1CC(=CC=CN(C)C)C(=O)C(=CC=CN(C)C)C1 (configuration not stated) | 1.04 ± 0.17 | 1 ± 0.085 | 0.917 ± 0.099 | 0.888 ± 0.043 | 1.22 ± 0.23 | 1.32 ± 0.28 | 1 (active)
CC(=O)Nc1ccc(C(=O)CSc2nnc[nH]2)cc1 | 0.771 ± 0.06 | 0.877 ± 0.072 | 1.01 ± 0.087 | 0.916 ± 0.045 | 1.33 ± 0.086 | 1.47 ± 0.14 | 1.01 (active)
CNC(=O)[C@H](Cc1ccccc1)NC(=O)[C@H](CC(C)C)[C@H](CSc1cccs1)C(=O)NO | 1.23 ± 0.093 | 1.22 ± 0.13 | 1.01 ± 0.048 | 0.96 ± 0.15 | 1.05 ± 0.15 | 0.947 ± 0.28 | 0.999 (active)
O=C(COC(=O)c1ccc(Cl)c([N+](=O)[O-])c1)c1ccc(Cl)cc1 | 0.942 ± 0.072 | 0.978 ± 0.081 | 0.99 ± 0.093 | 0.929 ± 0.035 | 1.22 ± 0.18 | 1.36 ± 0.29 | 1.01 (active)
c1ccc2sc(SCCCCSc3nc4ccccc4s3)nc2c1 | 1.11 ± 0.087 | 1.02 ± 0.1 | 0.938 ± 0.035 | 0.953 ± 0.14 | 1.06 ± 0.1 | 0.977 ± 0.17 | 0.998 (active)
COc1cccc2c1C(=O)c1c(O)c3c(c(O)c1C2=O)C[C@@](O)(C(C)=O)C[C@@H]3O[C@H]1C[C@H](N)[C@H](O)[C@H](C)O1 [Prestw-487] | 0.0705 ± 0.0054 | 0.0667 ± 0.019 | 0.095 ± 0.0092 | 0.0214 ± 0.0026 | 0.024 ± 0.0063 | 0.0245 ± 0.0067 | 0.325 (inactive)
COc1ccc2oc(=O)c(-c3csc(NC(=O)C=CC(=O)O)n3)cc2c1 | 1.09 ± 0.099 | 0.895 ± 0.086 | 0.985 ± 0.027 | 0.353 ± 0.017 | 0.938 ± 0.11 | 0.844 ± 0.13 | 0.959 (active)
Oc1c(Cl)cc(Cl)cc1C=Nc1cc(Cl)cc(Cl)c1 | 0.734 ± 0.14 | 0.915 ± 0.076 | 0.761 ± 0.066 | 0.437 ± 0.019 | 1.05 ± 0.1 | 1.09 ± 0.14 | 0.734 (active)
CCOC(=O)C1=C(C)NC(C)=C(C(=O)OCC)C1c1ccc(Cl)c(Cl)c1 | 0.693 ± 0.23 | 0.996 ± 0.078 | 0.832 ± 0.079 | 1.05 ± 0.045 | 1.19 ± 0.19 | 1.37 ± 0.29 | 0.998 (active)
Cc1c(C(=O)OC(C)C)sc(NC(=O)C(C)(C)C)c1C(=O)OC(C)C | 0.823 ± 0.081 | 0.908 ± 0.044 | 1.09 ± 0.099 | 1 ± 0.06 | 1.56 ± 0.095 | 1.77 ± 0.16 | 0.985 (active)
COc1cc(C=NNC(=O)CSc2ccccn2)cc(Cl)c1O | 1.16 ± 0.073 | 1.02 ± 0.15 | 0.953 ± 0.026 | 1.04 ± 0.042 | 0.95 ± 0.12 | 0.94 ± 0.18 | 1 (active)
O=c1cc(O)c(Cl)c[nH]1 | 0.953 ± 0.11 | 0.952 ± 0.15 | 1 ± 0.052 | 1.01 ± 0.12 | 0.925 ± 0.033 | 0.839 ± 0.13 | 0.996 (active)
O=C(Cn1cnc(-c2ccc(Cl)cc2)cc1=O)N1CCOCC1 | 1.07 ± 0.29 | 0.924 ± 0.047 | 0.925 ± 0.07 | 0.933 ± 0.032 | 1.09 ± 0.17 | 1.09 ± 0.21 | 1 (active)
O=[N+]([O-])c1ccc(-n2cccc2C=NNc2nc(N3CCCCC3)nc(N3CCCCC3)n2)cc1 | 0.994 ± 0.087 | 1.01 ± 0.12 | 0.926 ± 0.054 | 0.907 ± 0.039 | 1.38 ± 0.12 | 1.05 ± 0.1 | 1 (active)
CCc1c(C)nc(-n2nc(C)cc2NC(=O)CSCc2ccccc2)[nH]c1=O | 0.901 ± 0.056 | 0.603 ± 0.082 | 0.885 ± 0.038 | 0.973 ± 0.065 | 1.22 ± 0.078 | 1.07 ± 0.099 | 1.02 (active)
CC(=O)N1CCc2ccc(NC(=O)C3(c4ccccc4)CCOCC3)cc2C1 | 0.91 ± 0.063 | 1 ± 0.082 | 1.4 ± 0.075 | 1.22 ± 0.06 | 1.28 ± 0.24 | 1.31 ± 0.54 | 0.979 (active)
